Where “and” joins values, the source holds several entries; their conditions need not be identical. Equal entries are not always repeated. The panel holds about 83,000 compounds, 20% with a hit somewhere; the sample as a whole holds those more often.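 For each line, cells grew in 96-well plates with the test compound present at a single concentration for 48 hours.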 Calls of active or inactive are those of the source.

In the assay the test system is CCRF-CEM leukemia. The assay can be described thus: NCI-60 one-dose screen, 48 h (100 = growth as untreated, 0 = no growth, -100 = all killed). Conditions: 10 µM unless noted. As to the method: Growth inhibition of the CCRF-CEM human tumor cell line is measured as a screen for anti-cancer activity. Cells are grown in 96 well plates and exposed to the test compound for 48 hours. Compounds are tested at a single concentration, which is 10^-5 M for most compounds. The reported endpoint is percent growth (GI% or GIPRCNT), where numbers from 0 - 100% represent growth inhibition, and numbers from -100% - 0 represent cell death. For example, a value of 40 represents 60% growth inhibition. A value of 0 means no net growth occurred over the course of the experiment. A value of -40 indicates 40% of cells at the beginning of the experiment died by the end of the experiment. A value of -100 means all cells are dead at the end of the experiment.
NCI-60 Human Tumor Cell Lines Screen was performed using the standard one-dose NCI protocol, which is described in more detail at https://dtp.cancer.gov/discovery_development/nci-60/default.htm.
Compounds with GIPRCNT values below 10 were considered active. Activity score was based on GIPRCNT using the following formula: […]
Score is 0 for GIPRCNT values of 100 or above, 50 for GIPRCNT values of 0, and 100 for GIPRCNT values of -100.
For `Cc1ccc(C(=O)Nc2nc3c(s2)CN(Cc2ccccc2)CC3)cn1`, the growth is 85.5% (inactive).
For the molecule `CCOC(=O)c1cnn(-c2ccc(S(N)(=O)=O)cc2)c1N`, the growth is 85.3% (inactive).
With `Cc1ccccc1SSc1ccccc1C` the figure was 79% (inactive).
As for `N#Cc1ccccc1OCC(=O)Nc1nc2c(s1)COc1ccccc1-2`, the growth is 96% (inactive).
With `COC(=O)c1nc(-c2ccccc2)oc1S(=O)(=O)N(C)CCO`, the growth is 16.2% (inactive).
Consider `CN(C)C1CCN(C(=O)c2ccc(NC(=O)Nc3ccc(-c4nc(N5CCOCC5)c5cccn5n4)cc3)cc2)CC1`, for which the growth is 10.5% (inactive).
Then `C=C1CC[C@@H]2[C@](C)(COC(C)=O)[C@H](OC(C)=O)CC[C@@]2(C)[C@@H]1CC(Nc1ccc(S(=O)(=O)Nc2nccs2)cc1)C1=CCOC1=O` (stereo not given in full), with -27.7% (active); and `COc1ccc2nc3cc(Cl)ccc3c(NCCCNCCC(C)O)c2c1` (stereo not given), with -24% (active).
Then `Cn1c(=O)c2c(nc(Nc3cc(=O)[nH]c(=O)[nH]3)n2Cc2ccccc2)n(C)c1=O`, with 95.1% (inactive).
Then `O=C1CCCCN1CCCCC#Cc1cccc(C#Cc2cccnc2)c1`, with -23% (active).
Consider `COc1ccc2c(c1)CCNC21C(=O)Nc2c(Br)cc(Br)cc21` (stereo not given), for which the growth is 113% (inactive).
Then `Cn1cc(-c2csc(-c3c[nH]c4ccc(F)cc34)n2)c2cnccc21`, with -32.3% (active); and `CCCn1nc(C(=O)N2CCCCC2)c2c1CCC(N1CCC(c3ccncc3)CC1)C2` (stereo not given), with 101% (inactive); and `OCc1cc(CN2CCCCC2)c(O)c2ncccc12`, with 29.5% (inactive).
With `COc1ccc(/C=N/C2=C(C#N)C(c3ccccc3)c3c(ccc4ccccc34)O2)cc1` (stereo not given) the figure was 15.2% (inactive); with `CCCCCCNC(=O)Oc1ccc(/C(=C(/CC)Cc2ccccc2)c2ccc(OCCCN(C)C)cc2)cc1`, 69.4% (inactive).
Consider `Cc1ccc(/C=C(\C#N)c2cc3ccccc3[nH]2)cc1`, for which the growth is 46% (inactive).
With `c1ccc(-c2cc(-c3cc(-c4ccccc4)on3)no2)cc1` the figure was 81.9% (inactive); with `CC(=O)c1nn(-c2ccccc2)/c(=N/N=Cc2cn(-c3ccccc3)nc2-c2cc3ccccc3oc2=O)s1`, 101% (inactive); with `Cc1ccc(C(=O)Nc2ccc(CN3CCN(C)CC3)c(C(F)(F)F)c2)cc1C#Cc1cnc(N)cc1C#N`, -8.11% (active).
Then `CCN(CC)CC(=O)Nc1ccc2ncnc(Nc3ccc(Oc4cccc(F)c4)c(Cl)c3)c2c1`, with 46.8% (inactive).
Turning to `COc1cccc(C2C(C#N)=C(N)Oc3cc(OCCCCCC[P+](c4ccccc4)(c4ccccc4)c4ccccc4)ccc32)c1` (stereo not given), the growth is 1.92% (active).
For the molecule `O=Nc1c(O)ccc2ccccc12`, the growth is 20.6% (inactive) and 58.4% (inactive).
Turning to `O=C1/C(=C/c2cn(-c3ccccc3)nc2-c2ccccc2)SC(=S)N1c1ccccc1`, the growth was 101% (inactive).
With `CCCCCCCCCCCCCCCCCCOc1cccc(CC(=O)OCC[N+](CC)(CC)CC)c1` the figure was 32.5% (inactive); with `Cc1cc2nc(C(Cl)Cl)nc(-c3ccc(Cl)cc3)n2n1`, 29.2% (inactive); with `CC(=O)Nc1c(I)c(NC(C)=O)c(I)c(C(=O)O)c1I`, 95.9% (inactive) and 105% (inactive).
With `CCOC(=O)c1nc2c3ccccc3cnn2c1C(=O)c1ccc(OC)cc1` the figure was 91.2% (inactive); with `COc1ccc(/C(C)=C(\c2ccc(OCCN3CCCCCC3)cc2)c2ccc(OC(=O)C3CCCCC3)cc2)cc1`, -31.5% (active); with `COc1cc(-c2nc3occn3c2-c2ccnc(NCCCNS(=O)(=O)c3ccc(O)cc3)n2)ccc1F`, 75.4% (inactive).
For the molecule `CCN(c1cc(-c2ccc(CN3CCC(/C=C/S(=O)(=O)c4ccccc4)CC3)cc2)cc(C(=O)NCc2c(C)cc(C)[nH]c2=O)c1C)C1CCOCC1`, the growth was 38.2% (inactive).
Then `O=C(CCl)n1nnnc1Cc1ccccc1`, with 86.3% (inactive); and `COc1ccc(/C=C2/C(=O)N=C3N2NC(c2ccccc2)=CN3c2ccccc2)cc1`, with 101% (inactive); and `COc1nc(=O)n(C2C=CC(=O)O2)cc1F` (stereo not given), with 48.7% (inactive).
For the molecule `Cc1ccc(Cl)cc1N1CCN(C(=O)[C@@H]2C[C@@H]2c2ccc(F)cc2)CC1`, the growth is 91.5% (inactive).
In the case of `N#CC1=C(N)Oc2c(sc3c(Br)cccc23)C1c1ccccn1` (stereo not given), the growth was 22.1% (inactive).
Then `COC1=CC(c2ccc[nH]2)=N/C1=C\c1[nH]c(C)c(C(=O)Oc2ccccc2)c1C`, with 18.6% (inactive); and `O=C(N=Nc1c(O)[nH]c2ccccc12)Nc1ccc(Br)cc1`, with -43.8% (active); and `CC(=O)/C=C/c1ccc(N(CCO)Cc2ccc(C(C)(C)C)cc2)cc1`, with -47.9% [100 µM] (active).
With `C/C(=C(\c1ccc(OCCN2CCOCC2)cc1)c1ccc(OC(=O)C2CCCCC2)cc1)c1ccc(Cl)cc1` the figure was -24.6% (active).

(Values after PubChem BioAssay (NCI).)
